The panel holds about 79,000 compounds, 15% with a hit somewhere; the sample as a whole holds those more often. The source made the active and inactive calls. Cut-off read from the data, not from the text of the source: active = growth inhibition above about 70%; inactive = the rest.
Assays:
[1] = NCI Yeast Anticancer Drug Screen. Data for the rad52 strain (AID 147);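 note: 0% = growth of vehicle-treated control cultures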; conditions: S. cerevisiae rad52 mutant growth inhibition, active compounds read high
Method in brief: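 Growth of repair-deficient yeast cells was compared between compound-treated and vehicle-treated cultures to give percent inhibition.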

[2] = NCI Yeast Anticancer Drug Screen. Data for the wt1 strain (AID 149);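 note: 0% = growth of vehicle-treated wt1 cultures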; conditions: S. cerevisiae wt1 strain (SPY 50644) growth inhibition, active compounds read high
Method in brief: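 wt1 yeast, compound-treated; % growth inhibition vs vehicle control.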

[3] = NCI Yeast Anticancer Drug Screen. Data for the mgt1 strain (AID 153); conditions: S. cerevisiae mgt1 mutant growth inhibition, active compounds read high
Method in brief: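 Compounds were applied to mgt1 mutant yeast, and growth was then compared against vehicle-treated control cultures to give percent inhibition.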

[4] = NCI Yeast Anticancer Drug Screen. Data for the rad50 strain (AID 155);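 note: 0% = growth of vehicle-only cultures of the same strain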; conditions: S. cerevisiae rad50 strain growth inhibition, active compounds read high
Method in brief: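 Genetically altered yeast (DNA repair pathway); compound treatment; growth inhibition vs vehicle ctrl.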

[5] = NCI Yeast Anticancer Drug Screen. Data for the mec2-1 strain (AID 157); conditions: S. cerevisiae mec2-1 strain, active compounds read high
Method in brief: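 Compounds were applied to mec2-1 yeast cells. Their growth was then compared with that of vehicle-treated cultures to give growth inhibition.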

[6] = NCI Yeast Anticancer Drug Screen. Data for the rad14 strain (AID 159);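 note: 0% = growth of vehicle-treated control cultures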; conditions: S. cerevisiae rad14 strain growth inhibition, active compounds read high
Method in brief: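 Test compounds were applied to a repair-deficient yeast strain. Its growth was then compared with that of cultures given vehicle alone, and inhibition was expressed relative to those controls.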

[7] = NCI Yeast Anticancer Drug Screen. Data for the sgs1 mgt1 strain (AID 161);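 note: 0% = growth of cultures given vehicle only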; conditions: S. cerevisiae sgs1 mgt1 strain, active compounds read high
Method in brief: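 Growth of a repair-deficient yeast mutant was monitored after compound treatment and expressed as inhibition relative to vehicle-treated cultures.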

[8] = NCI Yeast Anticancer Drug Screen. Data for the CLN2oe strain (AID 163);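 note: 0% = growth of vehicle-only control cultures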; conditions: S. cerevisiae CLN2oe strain, active compounds read high
Method in brief: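 Cells of an engineered yeast line with disturbed cell-cycle regulation are treated with compound. Inhibition of growth is then calculated relative to the vehicle-treated reference.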

[9] = NCI Yeast Anticancer Drug Screen. Data for the cln2 rad14 strain (AID 165);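 note: 0% = growth equal to vehicle treated cultures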; conditions: S. cerevisiae cln2 rad14 strain, active compounds read high
Method in brief: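 Strain: cln2 rad14 yeast, altered in cell cycle control and DNA damage repair. Read-out: growth inhibition vs vehicle.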

[10] = NCI Yeast Anticancer Drug Screen. Data for the bub3 strain (AID 167); conditions: S. cerevisiae bub3 mutant strain, active compounds read high
Method in brief: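 Yeast carrying a defined mutation is treated with each compound, and growth is compared with that of vehicle-exposed cells to give inhibition.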

[11] = NCI Yeast Anticancer Drug Screen. Data for the wt2 strain (AID 169);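 note: 0% = growth of vehicle-treated yeast cultures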; conditions: S. cerevisiae wt2 strain growth inhibition, active compounds read high
Method in brief: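 Growth of compound-treated yeast is measured and expressed as inhibition relative to vehicle-only controls.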

[12] = NCI Yeast Anticancer Drug Screen. Data for the mlh1 strain (AID 171);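 note: 0% = growth of vehicle-treated control cultures of the same strain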; conditions: S. cerevisiae mlh1 strain growth inhibition, active compounds read high
Method in brief: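 Test agents were incubated with yeast bearing a defined DNA damage repair or cell cycle control alteration; values are growth inhibition normalised to vehicle-treated cultures.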

[13] = NCI Yeast Anticancer Drug Screen. Data for the sgs1 strain (AID 173);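 note: 0% = growth of vehicle-only control cultures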; conditions: S. cerevisiae sgs1 mutant, active compounds read high
Method in brief: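 Strain with an altered DNA repair or cell cycle pathway exposed to compound. Growth then measured. Value = inhibition versus vehicle control.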

[14] = NCI Yeast Anticancer Drug Screen. Data for the mlh1 rad18 strain (AID 175); conditions: S. cerevisiae mlh1 rad18 strain growth inhibition, active compounds read high
Method in brief: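 A repair-deficient yeast strain is exposed to test compound, and growth is scored relative to vehicle-treated controls.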

[15] = NCI Yeast Anticancer Drug Screen. Data for the rad18 strain (AID 177); conditions: S. cerevisiae rad18 mutant growth inhibition, active compounds read high
Method in brief: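 DNA-repair-defective yeast; compound treatment; growth inhibition scored against vehicle.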

[16] = NCI Yeast Anticancer Drug Screen. Data for the rad50EPP+ strain (AID 151);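 note: 0% = growth of vehicle-treated control cultures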; conditions: S. cerevisiae rad50 mutant strain, active compounds read high
Method in brief: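 Measured: growth inhibition of rad50EPP+ yeast. Reference: vehicle-treated controls. Screen uses strains with defined genetic alterations in DNA damage repair or cell cycle control.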

[17] = at 5.0 µM (retest, dose inferred, filed as 0.5)
[18] = at 50.0 µM (retest, dose inferred, filed as 5.0)

Measured: growth inhibition

CCN(CC)C(C)(C)C(=O)/C=C/c1ccccc1
inactive: [1]; at 1.2 µM -1% | [1]; at 3.7 µM -1% | [1]; at 11.0 µM 0% | [1]; at 33.0 µM -1% | [1]; at 100.0 µM 2% | [2]; at 1.2 µM 0% | [2]; at 3.7 µM 5% | [2]; at 11.0 µM 2% | [2]; at 33.0 µM 2% | [2]; at 100.0 µM 4% | [3]; at 1.2 µM -3% | [3]; at 3.7 µM -3% | [3]; at 11.0 µM -3% | [3]; at 33.0 µM -1% | [3]; at 100.0 µM 2% | [4]; at 1.2 µM 0% | [4]; at 3.7 µM 2% | [4]; [17] 19% | [4]; at 11.0 µM 0% | [4]; at 33.0 µM 1% | [4]; at 50.0 µM 17.2% | [4]; at 100.0 µM 3% | [5]; at 1.2 µM 1% | [5]; at 3.7 µM 6% | [5]; [17] -15% | [5]; at 11.0 µM 5% | [5]; at 33.0 µM 9% | [5]; [18] 47% | [5]; at 50.0 µM 13.7% | [5]; at 100.0 µM 4% | [6]; at 1.2 µM -3% | [6]; at 3.7 µM -3% | [6]; at 11.0 µM 1% | [6]; at 33.0 µM 5% | [6]; at 100.0 µM 14% | [7]; [17] 42% | [7]; at 50.0 µM 17.6% | [8]; at 1.2 µM -4% | [8]; at 3.7 µM -12% | [8]; at 11.0 µM -4% | [8]; at 33.0 µM 1% | [8]; at 100.0 µM 2% | [9]; [17] -9% | [9]; [18] 46% | [9]; at 50.0 µM 7.15% | [10]; at 1.2 µM -1% | [10]; at 3.7 µM -3% | [10]; [17] 9% | [10]; at 11.0 µM 0% | [10]; at 33.0 µM -1% | [10]; at 50.0 µM 17.8% | [10]; at 100.0 µM -5% | [11]; at 1.2 µM 0% | [11]; at 3.7 µM -1% | [11]; at 11.0 µM -1% | [11]; at 33.0 µM 3% | [11]; at 100.0 µM 6% | [12]; at 1.2 µM 2% | [12]; at 3.7 µM 2% | [12]; at 11.0 µM 3% | [12]; at 33.0 µM 3% | [12]; at 100.0 µM 5% | [13]; at 1.2 µM 2% | [13]; at 3.7 µM 1% | [13]; at 11.0 µM 4% | [13]; at 33.0 µM 6% | [13]; at 100.0 µM 7% | [14]; [17] 57% | [14]; at 50.0 µM 20.4% | [15]; at 1.2 µM 1% | [15]; at 3.7 µM -1% | [15]; at 11.0 µM -1% | [15]; at 33.0 µM 3% | [15]; at 100.0 µM 6%
active: [4]; [18] 80% | [7]; [18] 92% | [10]; [18] 77% | [14]; [18] 95%

CCOC(=O)c1cnc2cc(C(F)(F)F)ccc2c1N=[N+]=[N-]
active: [1]; at 100.0 µM 85% | [16]; at 100.0 µM 82% | [3]; at 100.0 µM 92% | [4]; at 100.0 µM 83% | [5]; at 100.0 µM 90% | [6]; at 100.0 µM 93% | [8]; at 100.0 µM 87% | [10]; at 100.0 µM 74% | [11]; at 100.0 µM 93% | [12]; at 100.0 µM 87% | [13]; at 33.0 µM 75% | [13]; at 100.0 µM 94% | [15]; at 100.0 µM 88%
inactive: [1]; at 1.2 µM 12% | [1]; at 3.7 µM 13% | [1]; at 11.0 µM 23% | [1]; at 33.0 µM 48% | [16]; at 1.2 µM 6% | [16]; at 3.7 µM 13% | [16]; at 11.0 µM 26% | [16]; at 33.0 µM 54% | [3]; at 1.2 µM 4% | [3]; at 3.7 µM 6% | [3]; at 11.0 µM 22% | [3]; at 33.0 µM 66% | [4]; at 1.2 µM 8% | [4]; at 3.7 µM 25% | [4]; [17] 7% | [4]; at 11.0 µM 23% | [4]; at 33.0 µM 50% | [4]; [18] 20% | [4]; at 50.0 µM 44.4% | [5]; at 1.2 µM 14% | [5]; at 3.7 µM 12% | [5]; [17] -3% | [5]; at 11.0 µM 22% | [5]; at 33.0 µM 56% | [5]; [18] 4% | [5]; at 50.0 µM 20.2% | [6]; at 1.2 µM 7% | [6]; at 3.7 µM 3% | [6]; at 11.0 µM 12% | [6]; at 33.0 µM 49% | [7]; [17] -1% | [7]; [18] -3% | [7]; at 50.0 µM 43.4% | [8]; at 1.2 µM 11% | [8]; at 3.7 µM 12% | [8]; at 11.0 µM 18% | [8]; at 33.0 µM 64% | [9]; [17] -4% | [9]; [18] 1% | [9]; at 50.0 µM 25.1% | [10]; at 1.2 µM 11% | [10]; at 3.7 µM 7% | [10]; [17] -17% | [10]; at 11.0 µM 14% | [10]; at 33.0 µM 46% | [10]; [18] 48% | [10]; at 50.0 µM -3.4% | [11]; at 1.2 µM 2% | [11]; at 3.7 µM 2% | [11]; at 11.0 µM 14% | [11]; at 33.0 µM 59% | [12]; at 1.2 µM 7% | [12]; at 3.7 µM 6% | [12]; at 11.0 µM 15% | [12]; at 33.0 µM 51% | [13]; at 1.2 µM 10% | [13]; at 3.7 µM 12% | [13]; at 11.0 µM 25% | [14]; [17] -4% | [14]; [18] 12% | [14]; at 50.0 µM 59.9% | [15]; at 1.2 µM 15% | [15]; at 3.7 µM 22% | [15]; at 11.0 µM 33% | [15]; at 33.0 µM 58%

From PubChem BioAssay (NCI)
